Measured values taken from PubChem BioAssay (NCI).
About 83,000 compounds went through this panel and 20% of them were active in at least one assay; those are over-represented in the sample as a whole.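 Assay: single dose, 48 h. Readout: percent growth (0 = no net growth; negative = cell death). Active: <10.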 Unmarked numbers belong to inactive results. Calls of active or inactive are those of the source.

Columns and labels:
Experiment in all cases: NCI-60 one-dose screen, 48 h (100 = growth as untreated, 0 = no growth, -100 = all killed)
Details in all cases: 10 µM unless noted
[1] = system: EKVX NSCLC
[2] = system: SN12C renal
[3] = system: UO-31 renal
[4] = system: TK-10 renal
[5] = system: ACHN renal
[6] = system: CAKI-1 renal
[7] = system: A498 renal
[8] = system: CCRF-CEM leukemia
[9] = system: MOLT-4 leukemia
[10] = system: SR leukemia
[11] = system: RPMI-8226 leukemia
[12] = system: OVCAR-8 ovarian
[13] = system: OVCAR-5 ovarian
[14] = system: OVCAR-4 ovarian
[15] = system: SK-OV-3 ovarian
[16] = system: IGROV1 ovarian
[17] = system: OVCAR-3 ovarian
[18] = system: HS 578T breast
[19] = system: NCI/ADR-RES ovarian
[20] = system: SK-MEL-2 melanoma

SMILES	growth [1]	growth [2]	growth [3]	growth [4]	growth [5]	growth [6]	growth [7]	growth [8]	growth [9]	growth [10]	growth [11]	growth [12]	growth [13]	growth [14]	growth [15]	growth [16]	growth [17]	growth [18]	growth [19]	growth [20]
CN(C)c1ccc2cc(-c3ccccc3F)c(N)nc2c1	31.1%	54.9%	34%	34.6%	41.2%	37.5%	-7.09% (active)	45.7%	35.1%	6.09% (active)	25.2%	22.6%	68.7%	32.8%	28.9%	40.9%	3.93% (active)	28.9%	1.98% (active)	–
CCNCCNc1cc(-c2ccc(C#N)cc2)c(C#N)c2nc3ccccc3n12	76%	59.3%	-21.3% (active)	82.3%	3.09% (active)	57.4%	60.7%	27.5%	51.2%	-1.04% (active)	51.6%	38.7%	75.6%	-34% (active)	87.4%	47.7%	-47.7% (active)	25.2%	60.9%	–
Nc1ccc(CCCCc2ccccc2)c(Cl)c1	–	87.4%	63.9%	88.7%	94.2%	83.8%	73.2%	60.1%	69.2%	92.7%	85.4%	94%	96.7%	84.4%	–	87.2%	94.3%	93.7%	104%	91.2%
CCNCCNc1cc(-c2ccc(C(F)(F)F)cc2)c(C#N)c2nc3cc(Cl)c(Cl)cc3n12	-94.2% (active)	-70.9% (active)	-92.5% (active)	-94.7% (active)	-100% (active)	-91.5% (active)	-40.5% (active)	-48.4% (active)	-56.8% (active)	-49.2% (active)	-41.6% (active)	-64.1% (active)	-92.3% (active)	-81.9% (active)	67.6%	-77.8% (active)	-88.4% (active)	-53.2% (active)	-79.2% (active)	–
NC(=S)N/N=C/C(=O)O	–	90.4%	38.8%	–	91.2%	88.5%	80.3%	24.3%	44%	62.9%	48.1%	81.9%	102%	75.3%	108%	-32.7% (active)	26.1%	84.3%	88.7%	85.3%
COc1cc(NC(=O)c2cccc(-c3cc(=O)c4c(OC)c(OC)c(OC)cc4o3)c2)cc(OC)c1OC	–	–	20.9%	69.4%	56.7%	40.6%	57.4%	31.3%	10.4%	29.8%	0.302% (active)	30.9%	86%	74.8%	–	51.8%	40.8%	9.2% (active)	51.1%	41.7%
O=C1C2=C(CCN(Cc3ccccc3)C2)N2CCN=C2N1Cc1ccc(C(F)(F)F)cc1	20.6%	23.1%	25.4%	37.7%	31.3%	28.6%	-0.0454% (active)	52.6%	59.8%	49.5%	19%	17%	56.9%	-4.49% (active)	21%	33%	23.9%	36%	16.6%	–
CCNCCNc1cc(-c2ccc(Cl)cc2)c(C#N)c2nc3ccccc3n12	11.2%	44.9%	-95.2% (active)	-20.3% (active)	-60% (active)	39.5%	2.87% (active)	-21.3% (active)	-28.7% (active)	-35.6% (active)	-19.4% (active)	10.7%	4.7% (active)	-9.51% (active)	31.5%	22.4%	-78.2% (active)	-36% (active)	22.6%	–
Nc1ccn(C2OC(F)(CO)C(O)C2F)c(=O)n1 (stereo not drawn)	81.4%	36.4%	10.7%	75.8%	2.4% (active)	35.6%	50.2%	25%	18.8%	90.4%	106%	22.4%	97.4%	73.2%	33.4%	49.8%	66.8%	78.8%	18.4%	–
O=C1CSC(c2ccccc2)N1c1ccccc1 (stereo not drawn)	–	–	85.7%	110%	101%	102%	61.7%	97.1%	107%	88%	100%	102%	103%	104%	100%	112%	112%	86.8%	100%	74.4%
Nc1c(C(=O)c2ccc(Cl)s2)sc2nc3c(cc12)CCCC3	–	94.4%	–	151%	112%	87%	72%	99.9%	99.5%	97.3%	90.9%	105%	137%	112%	90.8%	104%	106%	111%	101%	105%
C=C(Cl)COC(=O)C(C)(C)O	–	–	92.7%	89.5%	105%	94.6%	94.1%	92.6%	97.1%	91.2%	99.5%	98.7%	102%	93.3%	97.2%	109%	109%	110%	95.2%	92.9%
Nc1c(C(=O)Nc2ccccc2)sc2nc3c(cc12)CCCCCC3	–	–	16.6%	36.3%	26.5%	42%	-0.375% (active)	6.81% (active)	18.3%	12.6%	–	16.4%	15.3%	–	-4.37% (active)	15.3%	-34.8% (active)	22.8%	1.41% (active)	9.7% (active)
O=C1NCC(=O)N(Cc2ccco2)[C@H]1Cc1ccccc1	89.2%	98.1%	99.8%	–	105%	97.4%	52.9%	103%	102%	92.6%	104%	105%	106%	103%	96.7%	109%	110%	89%	104%	–
O=C(CC1Sc2ccccc2NC1=O)NNc1ccc(F)cc1 (stereo not drawn)	75.9%	89.5%	48.4%	121%	56.4%	69%	91.7%	7.39% (active)	45.8%	83.5%	78.7%	–	76.3%	72%	92.5%	70.3%	84.8%	82.4%	44.1%	–
COc1ccc(O)c(-c2cc(-c3ccccc3)c(C#N)c(=O)[nH]2)c1	104%	–	68.2%	88.2%	106%	95.1%	65.9%	91.7%	102%	89%	81.2%	96.3%	124%	97.4%	92.6%	98.8%	95.9%	89.6%	97.3%	–
O=C1CSC(c2ccccc2Cl)N1c1nnc(Cn2cnnc2)o1 (stereo not drawn)	60.7%	82%	66.4%	91.1%	73.6%	–	75.5%	43.4%	20.2%	-23.1% (active)	55.1%	–	63%	68.6%	49%	74.7%	44.1%	82.3%	8.38% (active)	–
